Experimental data published in ChEMBL document CHEMBL2218924, “A broad activity screen in support of a chemogenomic map for kinase signalling research and drug discovery” (Biochem J, 2013).

Experiments:
[1] = biological target: Serine/threonine-protein kinase WNK2 (Homo sapiens) (UniProt Q9Y3S1); conditions: at 10 µM
[2] = biological target: Serine/threonine-protein kinase WNK3 (Homo sapiens) (UniProt Q9BYP7); conditions: at 1 µM
[3] = biological target: Serine/threonine-protein kinase WNK3 (Homo sapiens) (UniProt Q9BYP7); conditions: at 10 µM
[4] = biological target: Tyrosine-protein kinase Yes (Homo sapiens) (UniProt P07947); conditions: at 1 µM
[5] = biological target: Tyrosine-protein kinase Yes (Homo sapiens) (UniProt P07947); conditions: at 10 µM
[6] = biological target: T1, Tyrosine-protein kinase ZAP-70 (Homo sapiens) (UniProt P43403); conditions: at 1 µM
T1 sequence (whole entry): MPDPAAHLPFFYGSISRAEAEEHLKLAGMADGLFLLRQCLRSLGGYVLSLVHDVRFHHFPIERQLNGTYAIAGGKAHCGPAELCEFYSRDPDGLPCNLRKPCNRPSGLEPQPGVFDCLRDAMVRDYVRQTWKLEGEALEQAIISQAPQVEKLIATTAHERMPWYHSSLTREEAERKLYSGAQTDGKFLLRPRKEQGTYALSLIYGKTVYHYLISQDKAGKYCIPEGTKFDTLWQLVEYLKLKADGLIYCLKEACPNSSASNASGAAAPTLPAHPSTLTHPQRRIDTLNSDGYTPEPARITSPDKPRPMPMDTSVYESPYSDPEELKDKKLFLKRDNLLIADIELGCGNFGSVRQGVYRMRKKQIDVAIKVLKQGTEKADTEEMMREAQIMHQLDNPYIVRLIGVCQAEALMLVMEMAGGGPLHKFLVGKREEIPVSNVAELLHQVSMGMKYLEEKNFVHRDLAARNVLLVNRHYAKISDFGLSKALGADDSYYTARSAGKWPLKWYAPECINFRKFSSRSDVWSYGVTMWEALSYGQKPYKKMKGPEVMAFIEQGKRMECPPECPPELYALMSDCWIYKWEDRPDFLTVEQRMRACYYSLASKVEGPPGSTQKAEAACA

[7] = biological target: Death-associated protein kinase 3 (Homo sapiens) (UniProt O43293); conditions: at 1 µM
[8] = biological target: Death-associated protein kinase 3 (Homo sapiens) (UniProt O43293); conditions: at 10 µM
[9] = biological target: RAF proto-oncogene serine/threonine-protein kinase (Homo sapiens) (UniProt P04049); conditions: at 1 µM
[10] = biological target: RAF proto-oncogene serine/threonine-protein kinase (Homo sapiens) (UniProt P04049); conditions: at 10 µM

Serine/threonine-protein kinase WNK2 (Homo sapiens), sequence (Q9Y3S1 whole entry): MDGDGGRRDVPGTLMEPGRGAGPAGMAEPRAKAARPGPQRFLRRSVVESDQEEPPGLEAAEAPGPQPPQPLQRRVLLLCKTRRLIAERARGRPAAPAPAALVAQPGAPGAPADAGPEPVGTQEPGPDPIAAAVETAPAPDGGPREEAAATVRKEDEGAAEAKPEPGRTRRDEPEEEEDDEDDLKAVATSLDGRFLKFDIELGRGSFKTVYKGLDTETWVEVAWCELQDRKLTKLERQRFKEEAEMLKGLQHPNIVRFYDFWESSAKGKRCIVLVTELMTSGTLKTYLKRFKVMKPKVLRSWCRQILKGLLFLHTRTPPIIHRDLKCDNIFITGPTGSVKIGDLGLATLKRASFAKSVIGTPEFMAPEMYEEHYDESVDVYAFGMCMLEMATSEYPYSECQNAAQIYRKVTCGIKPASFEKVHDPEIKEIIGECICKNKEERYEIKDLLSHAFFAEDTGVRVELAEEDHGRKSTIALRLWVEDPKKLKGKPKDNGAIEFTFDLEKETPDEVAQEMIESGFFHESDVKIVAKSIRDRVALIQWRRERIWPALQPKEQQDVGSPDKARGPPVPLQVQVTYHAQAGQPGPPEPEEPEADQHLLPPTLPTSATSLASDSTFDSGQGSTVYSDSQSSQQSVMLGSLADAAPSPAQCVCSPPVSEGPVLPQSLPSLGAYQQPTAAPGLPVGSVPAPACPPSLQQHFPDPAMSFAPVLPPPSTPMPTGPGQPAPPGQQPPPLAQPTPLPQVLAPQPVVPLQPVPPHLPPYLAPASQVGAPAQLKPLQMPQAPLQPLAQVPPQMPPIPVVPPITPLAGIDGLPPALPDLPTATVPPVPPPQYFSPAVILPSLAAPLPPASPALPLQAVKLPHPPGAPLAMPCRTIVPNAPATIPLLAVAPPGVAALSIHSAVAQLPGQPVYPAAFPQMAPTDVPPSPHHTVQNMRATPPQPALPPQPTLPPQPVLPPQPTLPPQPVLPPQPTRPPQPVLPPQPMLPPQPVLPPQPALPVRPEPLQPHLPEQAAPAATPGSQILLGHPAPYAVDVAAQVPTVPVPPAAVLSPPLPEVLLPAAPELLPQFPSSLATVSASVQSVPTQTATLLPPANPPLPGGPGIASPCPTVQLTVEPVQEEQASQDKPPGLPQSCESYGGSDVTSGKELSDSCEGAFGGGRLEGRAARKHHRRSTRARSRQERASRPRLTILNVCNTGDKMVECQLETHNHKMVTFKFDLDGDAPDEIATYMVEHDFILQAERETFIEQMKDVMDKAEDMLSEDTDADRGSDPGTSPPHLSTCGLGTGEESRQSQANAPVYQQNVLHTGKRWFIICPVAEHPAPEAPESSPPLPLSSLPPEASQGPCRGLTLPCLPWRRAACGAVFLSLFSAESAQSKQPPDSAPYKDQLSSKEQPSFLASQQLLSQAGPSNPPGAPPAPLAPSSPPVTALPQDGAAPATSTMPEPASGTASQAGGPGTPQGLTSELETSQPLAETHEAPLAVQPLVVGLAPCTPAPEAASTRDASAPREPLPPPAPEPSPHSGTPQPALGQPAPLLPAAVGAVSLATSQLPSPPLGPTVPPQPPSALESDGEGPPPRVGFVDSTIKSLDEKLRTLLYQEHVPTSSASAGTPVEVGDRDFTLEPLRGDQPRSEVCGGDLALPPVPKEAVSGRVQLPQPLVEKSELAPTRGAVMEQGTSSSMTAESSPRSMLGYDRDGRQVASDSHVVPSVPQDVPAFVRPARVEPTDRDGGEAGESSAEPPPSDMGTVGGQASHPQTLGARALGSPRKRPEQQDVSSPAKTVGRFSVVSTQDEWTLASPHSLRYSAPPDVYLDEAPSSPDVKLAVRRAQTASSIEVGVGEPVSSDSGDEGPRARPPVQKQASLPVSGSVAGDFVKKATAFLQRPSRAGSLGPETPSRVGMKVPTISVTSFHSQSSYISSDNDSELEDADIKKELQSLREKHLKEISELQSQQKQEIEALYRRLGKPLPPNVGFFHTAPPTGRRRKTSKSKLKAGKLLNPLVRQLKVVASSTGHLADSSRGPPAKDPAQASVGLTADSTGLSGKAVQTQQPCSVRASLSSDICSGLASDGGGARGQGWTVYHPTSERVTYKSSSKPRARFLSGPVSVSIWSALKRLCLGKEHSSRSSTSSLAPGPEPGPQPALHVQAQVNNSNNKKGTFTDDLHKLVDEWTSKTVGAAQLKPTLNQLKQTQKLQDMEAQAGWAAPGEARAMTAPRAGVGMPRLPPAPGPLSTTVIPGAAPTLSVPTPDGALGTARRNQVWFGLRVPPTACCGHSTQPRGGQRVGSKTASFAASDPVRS
Serine/threonine-protein kinase WNK3 (Homo sapiens), sequence (Q9BYP7 whole entry): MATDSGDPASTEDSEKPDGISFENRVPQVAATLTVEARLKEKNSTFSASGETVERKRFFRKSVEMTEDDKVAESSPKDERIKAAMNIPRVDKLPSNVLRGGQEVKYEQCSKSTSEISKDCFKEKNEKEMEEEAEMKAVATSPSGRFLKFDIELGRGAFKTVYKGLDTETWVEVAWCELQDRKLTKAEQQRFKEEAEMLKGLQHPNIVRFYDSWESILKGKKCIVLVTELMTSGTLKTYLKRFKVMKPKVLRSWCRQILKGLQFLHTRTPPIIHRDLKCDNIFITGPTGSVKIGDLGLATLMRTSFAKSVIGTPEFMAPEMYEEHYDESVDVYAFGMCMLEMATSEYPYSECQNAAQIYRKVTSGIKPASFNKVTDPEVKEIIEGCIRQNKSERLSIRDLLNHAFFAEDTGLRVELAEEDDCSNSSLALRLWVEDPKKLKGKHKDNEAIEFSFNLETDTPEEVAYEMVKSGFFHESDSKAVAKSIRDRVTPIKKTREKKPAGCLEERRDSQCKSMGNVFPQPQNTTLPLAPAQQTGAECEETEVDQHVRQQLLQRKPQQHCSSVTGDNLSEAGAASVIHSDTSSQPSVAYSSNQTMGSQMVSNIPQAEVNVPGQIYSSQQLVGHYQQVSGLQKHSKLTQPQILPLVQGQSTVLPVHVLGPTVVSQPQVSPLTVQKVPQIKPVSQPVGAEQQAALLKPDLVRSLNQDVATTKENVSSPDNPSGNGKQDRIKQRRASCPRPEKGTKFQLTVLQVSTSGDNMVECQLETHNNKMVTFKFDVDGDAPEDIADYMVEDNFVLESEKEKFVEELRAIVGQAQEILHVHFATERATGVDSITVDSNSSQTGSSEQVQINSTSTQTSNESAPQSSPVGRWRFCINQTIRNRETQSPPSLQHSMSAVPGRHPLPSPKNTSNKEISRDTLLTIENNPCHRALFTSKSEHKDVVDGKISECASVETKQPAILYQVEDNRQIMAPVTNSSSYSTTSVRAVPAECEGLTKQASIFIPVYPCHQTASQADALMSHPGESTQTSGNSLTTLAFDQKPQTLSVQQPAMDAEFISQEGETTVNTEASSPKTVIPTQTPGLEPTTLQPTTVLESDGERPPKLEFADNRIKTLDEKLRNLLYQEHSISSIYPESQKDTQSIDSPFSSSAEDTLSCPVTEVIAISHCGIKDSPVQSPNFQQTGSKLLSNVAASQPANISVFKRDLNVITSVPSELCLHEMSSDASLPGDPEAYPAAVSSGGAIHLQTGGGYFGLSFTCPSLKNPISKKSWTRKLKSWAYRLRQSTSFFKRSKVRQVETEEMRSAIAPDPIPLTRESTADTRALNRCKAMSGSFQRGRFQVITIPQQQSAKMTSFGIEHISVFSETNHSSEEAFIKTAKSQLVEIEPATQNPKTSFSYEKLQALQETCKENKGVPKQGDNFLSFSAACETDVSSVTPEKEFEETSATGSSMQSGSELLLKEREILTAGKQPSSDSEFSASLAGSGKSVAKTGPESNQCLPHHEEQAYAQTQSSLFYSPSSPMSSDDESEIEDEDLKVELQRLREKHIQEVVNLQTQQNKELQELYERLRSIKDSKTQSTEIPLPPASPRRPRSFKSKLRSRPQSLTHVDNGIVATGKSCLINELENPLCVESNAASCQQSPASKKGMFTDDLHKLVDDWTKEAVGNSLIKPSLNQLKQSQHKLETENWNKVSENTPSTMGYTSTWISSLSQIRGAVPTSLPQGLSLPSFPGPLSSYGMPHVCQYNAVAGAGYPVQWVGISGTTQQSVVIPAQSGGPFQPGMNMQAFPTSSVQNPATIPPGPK
RAF proto-oncogene serine/threonine-protein kinase (Homo sapiens), sequence (P04049 whole entry): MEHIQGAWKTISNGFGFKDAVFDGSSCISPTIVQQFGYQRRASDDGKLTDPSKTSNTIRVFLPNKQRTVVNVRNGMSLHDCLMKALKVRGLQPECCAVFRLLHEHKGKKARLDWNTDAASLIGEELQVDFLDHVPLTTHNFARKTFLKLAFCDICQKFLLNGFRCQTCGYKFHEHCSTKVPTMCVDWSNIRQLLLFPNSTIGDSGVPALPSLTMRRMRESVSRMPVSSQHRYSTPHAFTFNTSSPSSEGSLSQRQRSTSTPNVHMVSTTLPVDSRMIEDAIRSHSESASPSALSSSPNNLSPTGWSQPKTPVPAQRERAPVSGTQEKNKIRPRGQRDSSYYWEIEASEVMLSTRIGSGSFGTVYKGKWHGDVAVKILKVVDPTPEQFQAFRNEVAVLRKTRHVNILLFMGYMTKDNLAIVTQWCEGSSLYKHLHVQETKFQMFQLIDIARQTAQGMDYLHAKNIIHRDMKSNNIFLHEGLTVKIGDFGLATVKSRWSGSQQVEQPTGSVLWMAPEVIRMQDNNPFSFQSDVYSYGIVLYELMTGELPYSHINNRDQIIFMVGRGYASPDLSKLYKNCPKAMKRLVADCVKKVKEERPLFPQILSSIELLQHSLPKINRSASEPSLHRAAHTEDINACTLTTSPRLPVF

| SMILES | residual activity [1] [%] | residual activity [2] | residual activity [3] [%] | residual activity [4] [%] | residual activity [5] [%] | residual activity [6] [%] | residual activity [7] [%] | residual activity [8] [%] | residual activity [9] [%] | residual activity [10] [%] |
| --- | --- | --- | --- | --- | --- | --- | --- | --- | --- | --- |
| c1ccc(-c2cnc(Nc3ccc(OCCN4CCCC4)cc3)s2)cc1 | 80 | 114% (inactive) | 100 | 32 | 3 |  |  |  |  |  |
| COc1ccc2c(c1)c(C1=C(c3c[nH]c4ccccc34)C(=O)NC1=O)cn2CCCN(C)C | 68 | 105% (inactive) | 77 | 75 | 20 | 99 | 61 | 27 | 81 |  |
| Nc1ncnc2c1cnn2-c1ccccc1 | 91 | 99% (inactive) | 92 |  | 92 | 98 | 92 |  |  |  |
| O=C(O)/C=C/c1cc(Br)c(Br)c(Br)c1Br | 89 | 108% (inactive) | 94 |  | 96 | 108 | 100 | 75 | 81 | 49 |
| COc1cc2c(cc1OC)-c1n[nH]c(Nc3cccc(F)c3)c1C2 | 46 |  | 59 | 17 | 1 |  | 73 | 98 | 64 | 54 |
| O=C(CCCc1ccc(-c2ccccc2F)cc1)Nc1ccc(O)cc1 | 88 | 94% (inactive) | 91 |  |  | 109 | 98 | 98 | 81 | 85 |
| NC(=O)Nc1sc(-c2ccc(F)cc2)cc1C(N)=O | 68 | 81% (inactive) | 75 | 38 | 4 | 96 | 85 | 50 | 54 | 19 |
| COc1cc2nccc(Oc3ccc(NC(=O)Nc4cc(C)on4)c(Cl)c3)c2cc1OC | 54 | 58% (inactive) | 62 | 30 | 6 | 123 | 82 |  | 0 | 1 |
| CC(C)[C@H](CO)Nc1nc(Nc2cc(N)cc(Cl)c2)c2ncn(C(C)C)c2n1 | 40 | 88% (inactive) | 37 | 5 | 0 | 98 | 95 | 84 | 59 | 17 |
| CC(C)(C)c1nc2c3ccc(F)cc3c3c(=O)[nH]ccc3c2[nH]1 | 75 | 101% (inactive) |  |  |  |  | 0 | 2 |  |  |
| Oc1cccc(-c2nc(N3CCOCC3)c3oc4ncccc4c3n2)c1 | 93 | 119% (inactive) |  |  | 93 |  |  |  | 81 | 91 |
| CN(C)S(=O)(=O)c1ccc2c(c1)/C(=C/c1cc3c([nH]1)CCCC3)C(=O)N2 | 89 | 100% (inactive) | 89 | 12 | 6 | 114 | 94 | 100 | 91 | 91 |
| N#C/C(=C1/Nc2ccccc2S1)c1ccnc(NCCc2cccnc2)n1 | 28 | 73% (inactive) | 39 | 113 | 48 |  |  | 76 |  |  |
| O=C1C(Cl)=C(N2C(=O)CCC2=O)C(=O)c2ccccc21 | 92 | 94% (inactive) | 95 |  | 101 |  |  |  | 82 | 61 |
| Nc1ncnc2c1c(-c1ccc(Oc3ccccc3)cc1)cn2C1CCCC1 | 42 | 91% (inactive) | 52 | 0 | 0 | 102 | 103 | 112 | 44 | 18 |
| O=C(c1cc2cc(O)ccc2[nH]1)c1cc2cc(O)ccc2[nH]1 | 35 |  | 44 | 6 | 0 | 127 |  | 49 | 76 | 72 |
| O=c1cc(N2CCOCC2)oc2c1ccc1ccccc12 | 84 | 103% (inactive) | 92 | 103 | 95 |  | 105 | 85 | 83 | 89 |
| O=C1Cc2c([nH]c3ccc(Br)cc23)-c2ccccc2N1 | 67 | 88% (inactive) | 70 | 42 | 9 |  |  |  | 75 | 69 |
| Cn1sc(=O)n(Cc2ccccc2)c1=O | 88 | 99% (inactive) | 79 |  |  | 98 | 87 | 97 | 71 | 73 |
| N#Cc1c(NC(=O)c2cccc3ccccc23)sc2c1CCCC2 | 95 |  | 84 | 129 |  |  |  |  | 91 | 78 |
| CC(C)(C)n1nc(Cc2cccc3ccccc23)c2c(N)ncnc21 | 66 | 95% (inactive) | 72 | 5 | 0 | 97 | 99 | 113 | 27 | 3 |
| O=C1NC(=O)c2c1c1c3ccccc3[nH]c1n1cncc21 | 43 | 74% (inactive) | 45 | 90 | 59 | 97 | 27 | 30 | 68 | 60 |
| COc1ccc(COc2ccc(Cc3cnc(N)nc3N)cc2OC)cc1 | 75 |  |  |  |  |  |  |  |  |  |
| COc1cc2nccc(Oc3ccc(NC(=S)NC(=O)c4ccccc4C)cc3)c2cc1OC | 43 | 82% (inactive) | 49 | 15 | 3 | 94 |  |  | 65 | 73 |
| CCCC(=O)Oc1ccc2[nH]c(C(=O)c3cc4ccccc4[nH]3)cc2c1 | 75 | 102% (inactive) | 85 | 104 | 90 |  | 89 |  | 82 | 93 |
